HT1080-NT tox: kills 2HG-producing HT-1080-NT fibrosarcoma cells | HT-1080-NT fibrosarcoma viability, CellTiter-Glo ATP luminescence, 48 h | AID 686970 | Potency, µM (highest dose often 46.1 µM), inactives show at the top dose activity, negative = less viability, hits mostly cytotoxic | 360,000 tested, 1.6% active;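 note: NT is the 2HG producing partner of a matched IDH1 knockdown line; 0% = DMSO-treated cells and -100% = media-only wells without cells; nearly all actives have a fitted effect of over 55% in size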
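A 48-hour cytotoxicity screen used HT-1080-NT cells plated 2 hours before compound delivery. ATP-based CellTiter-Glo luminescence measured viability, normalized to DMSO and no-cell controls.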
HT1080 IDH1KD tx: kills HT-1080 cells with IDH1 knockdown; HT-1080 IDH1 knockdown viability, ATP luminescence, 48 h; Potency, µM (top dose mostly 46.1 µM), for the others: at the highest dose activity, negative = toxicity, usual class: cytotoxic; 360,000 tested, 2% active; AID 686971;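 note: 0% = DMSO wells and -100% = cell-free medium wells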
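Knockdown cells (IDH1KD HT-1080) received compounds 2 h after plating at 750 cells/well and were kept 48 h at 37 °C in 5% FBS RPMI. A CellTiter-Glo luminescence read gave % activity for curve fitting.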
ATXN2 expr inh: ATXN2 expression inhibition. HEK-293 ATXN2-luciferase reporter, luminescence, 24 h. 360,000 tested, 0.72% active. Potency, µM (titrated, usually from 57 µM), for inactives: at the top dose activity change, negative = inhibition, hits mostly inhibitors; note: % is set by controls: 0 for no effect and ±100 for the full control effect; nearly all actives have a fitted effect of over 55% in size
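ATXN2-luciferase reporter cells (luciferase flanked by upstream and downstream ATXN2 gene portions) were treated 24 h at 37 °C with compounds at up to 57 uM. SteadyGlo luminescence gave expression; GF-AFC fluorescence gave viability.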
KB-V1 MDR tox: kills drug-selected multidrug resistant KB-V1 cells; KB-V1 MDR cells viability, CellTiter-Glo, 72 h; Potency, µM (series often up to 46.1 µM), usual class: cytotoxic; 400,000 tested, 3.4% active; note: % is set by controls: 0 for no effect and ±100 for the full control effect; nearly all actives have a fitted effect of over 60% in size
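KB-V1 cells (P-gp-expressing MDR subline of KB-3-1) in phenol-red-free DMEM with 10% FBS were exposed to library compounds over a concentration series for 72 h at 37 degrees C. Viability read by CellTiter-Glo luminescence; concentration-effect curves fitted after normalization.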
KB-3-1 cytotox: kills parental KB-3-1 adenocarcinoma cells; Potency, µM (top dose mostly 46.1 µM), actives largely listed as cytotoxic; KB-3-1 viability, CellTiter-Glo ATP luminescence, 72 h; AID 1347075; 400,000 tested, 1.4% active; note: % is set by controls: 0 for no effect and ±100 for the full control effect; nearly all actives have a fitted effect of over 60% in size
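Cytotoxicity measured as CellTiter-Glo luminescence after 72 h at 37 C. Compound titrations were pinned onto drug-naive KB-3-1 parental adenocarcinoma cells grown in DMEM with 10% FBS, and normalized data fitted to concentration-response curves.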
S2 tox: reduces viability in counter-screen for ATXN expression inhibitors | S2 cells (HEK-293 line with an ATXN2-luciferase reporter) viability, CellTiter-Fluor protease fluorescence, 24 h | 400,000 tested, 0.49% active | Potency, µM (top dose mostly 56.7 µM), most hits filed as cytotoxic; note: nearly all actives have a fitted effect of over 40% in size
* = called active by the depositor; i = inactive; ? = inconclusive; . = not tested or not shown. The list is not random: actives were taken first. Their share in the collection is about 6.2%. Calls come from the whole dose curve; as a rule, active = well fitted curve in the direction sought with a large enough effect; inconclusive = small, poorly fitted or top-dose-only effect, or another doubt; inactive = no such curve, though single readings can be large; an effect the other way counts as inactive or inconclusive. Potency is the fitted concentration of half-maximal effect.

SMILES | HT1080-NT tox | HT1080 IDH1KD tx | ATXN2 expr inh | KB-V1 MDR tox | KB-3-1 cytotox | S2 tox
COc1ccc(C(=O)NNC(=O)c2cccc(S(=O)(=O)N3CCOCC3)c2)cc1 | 2% | 2% | 3% | ? | i | ?
CCN(CC)S(=O)(=O)c1ccc(OC)c(NC(=O)c2cc([N+](=O)[O-])ccc2Cl)c1 | -9% | -15% | -7% | i | 18µM* | i
CCOc1ccc(/C=C/c2cc[n+](C)c3ccccc23)cc1OCC | . | . | . | i | ? | .
Oc1ccc(N=Nc2ccc3c(c2)OCCO3)c(O)c1 | -16% | ? | ? | i | i | ?
COc1ccc(CC(=O)NCC(c2ccc(N(C)C)cc2)N2CCOCC2)cc1 (centres undefined) | . | . | . | i | i | .
CCOC(=O)C1CCCCN1C(=O)c1cnn(-c2nccc(-c3cc(C)sc3C)n2)c1C1CC1 (centres undefined) | . | . | . | . | . | i
O=C(CSc1nc2ccccc2nc1N1CCOCC1)N1CCN(c2ccccc2)CC1 | -27% | -10% | -35% | i | ? | ?
O=C(/C=C/c1ccc(OC(F)(F)F)cc1)Nc1cccc([S+](=O)([O-])Nc2ccccc2F)c1 | . | . | . | i | i | .
COc1ccc(OC)c(NC(=O)Cn2cnc3sc(C)c(S(=O)(=O)N4CCN(c5ccccc5OC)CC4)c3c2=O)c1 | . | . | 3% | i | i | i
O=C(/C=C/NNC(=O)c1ccccc1)c1ccc([N+](=O)[O-])cc1 | ? | ? | 7.5µM* | ? | i | ?
CCCCCCCCNC(=O)CCNC(=O)c1ccc(C(C)(C)C)cc1 | -5% | -6% | 4% | 13µM* | i | i
CCOc1ccc(NC(=S)Nc2cccc3cnccc23)cc1 | -5% | -2% | -6% | 15µM* | i | ?
CN(C1=C(NC(=O)c2ccccc2)C(=O)c2ccccc2C1=O)C1CCS(=O)(=O)C1 (centres undefined) | ? | -24% | ? | ? | ? | 32µM*
CCc1ccc(C(=O)c2cn(CC(=O)Nc3ccc(OC)c(Cl)c3)c3nc(C)ccc3c2=O)cc1 | . | . | 2% | ? | i | i
O=C(CN1CCN(c2ncccn2)CC1)Nc1ccccc1-n1cccc1 | 0% | 5% | -7% | 12µM* | i | i
Cc1ccc(Oc2nc3ccccn3c(=O)c2/C=C(\C#N)c2nc3ccccc3s2)c(C)c1 | . | . | 3% | i | i | i
COc1cc(=O)n2c(c1C(=O)NCc1ccco1)CCN(C(=O)c1ccc(C)c(C)c1)CC2 | . | . | . | . | . | i
CCOc1ccccc1NC(=O)CN1Cc2ccccc2C1=O | . | . | . | i | ? | .
Cc1ccc2[nH]c(=O)c(C3C(C#N)=C(N)Oc4c3ccc3cccnc43)cc2c1 (centres undefined) | -27% | ? | ? | 2.6µM* | 16µM* | .
CN1C(=O)/C(=C/c2ccc(O)c([N+](=O)[O-])c2)NC1=S | -8% | -1% | -11% | i | i | 25µM*
COC(=O)c1cc(=O)nc2sc3cc(OC)ccc3n12 | 17% | 18% | 33% | i | i | i
Cc1ccc(C)c2c1[nH]c1ccc([N+](=O)[O-])cc12 | -25% | ? | -26% | 8.2µM* | ? | i
CCOc1ccc(-c2cc3nc(C4CCN(C(=O)OC(C)(C)C)CC4)c(C(=O)Nc4cccc(Cl)c4C)cn3n2)cc1 | . | . | 12% | i | i | i
Cn1c(=O)n(-c2ccc3c(c2)OCO3)c2nc(-c3ccc(Cl)cc3)nc(C(N)=O)c21 | . | . | 4% | i | i | i
CCC(Oc1ccccc1)C(=O)N(Cc1ccccc1)c1ccccn1 (centres undefined) | 0% | -6% | -6% | 16µM* | ? | i
SMILES | HT1080-NT tox | HT1080 IDH1KD tx | ATXN2 expr inh | KB-V1 MDR tox | KB-3-1 cytotox | S2 tox
CC(C)CCn1cnc2c(NCc3ccccc3)ncnc21 | -1% | 1% | 44% | 16µM* | i | i
COc1ccc2oc(C(=O)NCCc3ccccc3)c(C)c2c1 | 4% | -2% | 4.5µM* | i | i | i
Cc1ccc(-n2ncc3c(=O)n(CC(=O)N4CCCc5ccccc54)cnc32)cc1C | -1% | -10% | -11% | 18µM* | i | ?
O=C(Nc1ccccc1Br)C1CCCN(S(=O)(=O)c2cccc3nsnc23)C1 (centres undefined) | . | . | -20% | i | i | i
Fc1ccc(CNc2nc(-c3ccc(Cl)cc3)cc(C(F)(F)F)n2)cc1 | . | . | ? | i | ? | i
COc1ccc(Cl)cc1NC(=O)CN(C)C(=O)C1COc2ccccc2O1 (centres undefined) | -9% | -4% | -15% | 16µM* | i | ?
OC1(c2ccc(Cl)c(Cl)c2)C[n+]2ccccc2N1Cc1ccccc1 (centres undefined) | 18µM* | 21µM* | 35µM* | i | ? | .
O=C1C=C(N2CCN(c3ccccn3)CC2)C(=O)c2c(O)ccc(O)c21 | -6% | -27% | ? | 15µM* | ? | ?
Nc1nc(NCc2cccc(Cl)c2)c2[nH]cnc2n1 | . | . | . | i | i | .
Cn1c(CN2CCOCC2)nc2cc(NC(=O)c3ccccc3Cl)ccc21 | 2% | 13% | -11% | ? | i | i
CCCCc1c(-c2ccc(OC)cc2)ncn1CCc1ccccc1OC | 16µM* | 16µM* | ? | 15µM* | ? | .
Cc1ccc(S(=O)(=O)Nc2ccnc3ccccc23)cc1 | -12% | -7% | 0% | i | i | i
COc1cc(Cl)c(C)cc1N1C(=O)[C@@H]2C[C@H]1CN2Cc1ccccn1 | . | . | . | . | . | i
CCC1CCCCN1C(=O)CSc1nc2c([nH]c3ccccc32)c(=O)n1C (centres undefined) | 9% | 3% | -9% | 23µM* | i | ?
CCOc1ccc2noc3c2c1C(=O)c1ccccc1-3 | ? | 2% | 5% | ? | i | i
CCCc1nn(C)c(C(=O)Nc2ccccc2)c1Cl | 16% | 8% | 88% | 18µM* | i | ?
COC(=O)c1cccc(-n2c(CCC(=O)O)ccc2-c2ccc(OC)cc2)c1 | . | . | 16% | ? | ? | ?
Cc1ccc(NP(=O)(Nc2ccc(C)cc2)Nc2ccc(C)cc2)cc1 | -14% | -2% | -35% | ? | 21µM* | i
Cc1ccc(N2C(=O)C3C4C=CC(C4)C3C2=O)cc1C (centres undefined) | 4% | 2% | 8% | i | i | i
COc1ccc(OCc2cc(C(=O)NCC3CCOCC3)no2)c(Cl)c1 | 0% | 19% | 30% | i | i | i

Source: PubChem (National Center for Advancing Translational Sciences (NCATS))
